Where “and” joins values, the source holds several entries; their conditions need not be identical. Equal values may be shown once. The whole screen tested about 360,000 compounds, of which about 3,600 (1%) were called active. This excerpt belongs to a sample that is enriched for actives. Values without a mark were called inactive.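 Rule for the calls: active = compounds whose plate-normalised and pattern-corrected inhibition of the luciferase reporter signal at the single screening dose is 50% or more; inactive = the rest.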
Assay: inhibitors of TROY-driven NF-kB signaling, primary screen, Q293 LMP1-TROYcd cells, NF-kB luciferase, uHTS (AID 1347056)
Details: Q293 LMP1-TROYcd NF-kB luciferase reporter, 4 h; at 10 µM; active compounds read high

Structure (SMILES) | inhibition
CN(C)CCNC(=O)c1ccc(Cl)c2cc3ccccc3nc12 | 51.8% (active)
Cc1nnc(SC(C(=O)c2ccccc2)c2ccccc2)[nH]c1=O (centres undefined) | 14.7%
Cc1nnc(OCC(=O)NCCC2=CCCCC2)c2ccccc12 | -8.28%
CCN(CCCNC(=O)C1CCN(S(=O)(=O)c2cnc[nH]2)CC1)c1ccccc1 | -0.34%
CCOc1ccc(C2c3[nH]c4ccccc4c3CCN2Cc2cccn2-c2ncccn2)cc1 (centres undefined) | 47.5%
COc1ccc(-c2c(C)cc3oc(=O)cc(-c4ccccc4)c3c2C)cc1OC | 1.76%
CN(C)S(=O)(=O)c1ccc(Oc2ccc(S(=O)(=O)N(C)C)cc2)cc1 | -1.31%
COc1ccccc1C(=O)NC(=S)Nc1ccc(N2CCOCC2)cc1 | 30.2%
CC(C)COC(=O)C1C2C=CC3(CN(C(C)c4ccc(Br)cc4)C(=O)C13)O2 (centres undefined) | -13.1%
Cc1cc(OC(=O)c2ccc(OC(C)C)cc2)c([N+](=O)[O-])c(=O)[nH]1 | -22.1%
CCOC(=O)c1c(C)[nH]c(C)c1C(=O)CSc1nc(N)cc(N)n1 | 4.52%
Cc1ccccc1OCCC(=O)OCC(=O)NCCc1ccc(S(N)(=O)=O)cc1 | 0.01%
Cc1ccccc1NC(=O)C1CCCN(C(=O)NCc2ccccc2)C1 (centres undefined) | -8.74%
Cc1ccccc1NC(=O)C1CCN(C(=O)NC2CCCCC2)CC1 | -10.7%
COc1ccc(NC(=O)CCNC(=O)Cn2cnc3sc4c(c3c2=O)CCCC4)cc1OC | 11.8%
O=C1CSC(=O)N1CCOCCN1C(=O)CSC1=O | -11.1%
COC(=O)CSc1snnc1-c1ccc(Cl)c(Cl)c1 | -45.5%
Cc1cc(C)nc(S/C=C/C(=O)c2ccccc2)n1 | 54% (active)
O=C(CNCc1ccc(F)cc1)Nc1ccccc1-c1ccccc1 | 25.9%
O=C(O)CSCC(=O)Nc1ccc(C(F)(F)F)cc1 | 5.82%
Cc1ccc(OCC(=O)c2cc(C)n(Cc3ccco3)c2C)c([N+](=O)[O-])n1 | -2.73%
CCNS(=O)(=O)c1ccc(CCC(=O)N2CCN(c3cc(Cl)ccc3C)CC2)cc1 | 26.1%
CCO[C@@H]1OC(C(=O)N2CCOCC2)=C[C@H](C)[C@H]1CCCO | -7.92%

Structure (SMILES) | inhibition
COc1ccc(S(=O)(=O)N2CCN(C)CC2)c(C)c1 | -7.28%
Cc1nc2ccccc2c(=O)n1NC(=O)c1ccc(Cl)c([N+](=O)[O-])c1 | 73.3% (active)
C/C(=N\NS(=O)(=O)c1ccc(Cl)cc1)c1ccc(NC(=O)c2ccco2)cc1 | -42.5%
O=C(N/N=C/c1ccc(OC(=O)c2ccccc2Cl)cc1)c1ccc(O)cc1 | 54.5% (active)
Cc1cc(OCc2ccc(C(=O)Nc3ccc(C(=O)O)cc3)o2)ccc1Cl | -33.7%
Cc1ccc2c(C)c(C(=O)N(C)CCC3CCCCO3)oc2c1C (centres undefined) | -35.3%
O=C(COC(=O)c1ccccc1)c1ccc2c(c1)OCCO2 | 80.8% (active)
CC(C)C[C@H]1CNC(=O)C(=O)N1C[C@H]1CCCN1C[C@H](Cc1ccc(O)cc1)N1C[C@H](CC(C)C)N(CC2CCCCCC2)C(=O)C1=O | -20.6%
CC1(C)SC2C(NC(=O)COc3ccccc3)C(=O)N2C1C(=O)O (centres undefined) | -1.14% and 4.62%
CCOC(=O)C1CCCN(C(=O)Cn2ncc3c(=O)oc4ccc(C)cc4c32)C1 (centres undefined) | 1.47%
Cc1cc(C(=O)COC(=O)C2CC2)c(C)n1-c1ccc(F)cc1 | 90.5% (active)
Cn1c(-c2ccc(C(F)(F)F)cc2)cc2onc(-c3ccccc3)c2c1=O | 69.6% (active)
Cc1ccc(-c2csc(NC(=O)Cn3[nH]c(=O)c4ccccc4c3=O)n2)cc1 | 55.9% (active)
Cc1ccc(NS(=O)(=O)c2ccc(-c3ccc(=O)[nH]n3)o2)c(C)c1 | -3.14%
O=C(CN1C(=O)/C(=C/c2ccccc2F)Sc2ccccc21)NCc1cccnc1 | 44.7%
Cn1cc(/C=C/c2nc3ccccc3c(=O)n2-c2cccc([N+](=O)[O-])c2)c2ccccc21 | 53.2% (active)
CCNc1nc(NC(C)C)nc(N2CC(=O)N(CC(=O)OCC)C2=N)n1 | 19.4%
CN1CCN(c2ccncc2S(=O)(=O)N2CCCC2)CC1 | -13.2%
COC(=O)c1sc(C(F)(F)F)c(-c2ccccc2)c1S(=O)(=O)N(C)C | -5.2%
CN(CC(=O)NC1CCCC1)S(=O)(=O)c1cnc[nH]1 | 7.95%
C[C@H]1CC[C@]2(O[C@@H](CCO)C[C@@H](O)[C@@H]2O)O1 | 80.2% (active)
COc1cc(/C=C(/NC(=O)c2ccc(Cl)cc2Cl)C(=O)O)cc(OC)c1OC | 18.8%
COCCN(Cc1cc2cc3c(cc2nc1Cl)OCO3)C(=O)c1cccc(C)c1 | 19.8%

Structure (SMILES) | inhibition
COC(c1ccccc1)(c1ccccc1)C(Oc1nc(C)cc(C)n1)C(=O)O (centres undefined) | 4.6%
COc1ccc(OC)c(CCNC(=O)CCn2ccc3cc(S(=O)(=O)N4CCCC4)ccc32)c1 | -2.42%
O=C(CCc1nc(-c2ccccc2)no1)Nc1cccc(C(=O)NC2CC2)c1 | 18.6%
Cc1ccc(NC(=O)Cc2nnc(SCC(=O)Nc3nncs3)n2C)cc1 | -1.88%
CN(CCc1ccccn1)C(=O)c1ccc(OC2CCN(CCc3ccccc3)CC2)cc1 | -24%
CCCCNC(=O)C[C@@H]1C[C@@]2(C(=O)OCC)CCC=C2N(Cc2ccco2)C1=O | 1.34%
CCCCCCc1cc2cc(-c3nnc(-c4ccccc4)o3)c(=O)oc2cc1O | 61.6% (active)
Cc1cccc(-c2nnc(SCC(=O)O)n2Cc2ccccc2)c1 | -6.32%
N#CC(Cc1cc2ccccc2n1S(=O)(=O)c1ccccc1)OCc1ccccc1 (centres undefined) | -2.35%
OCC[C@H]1C[C@H](O)[C@@H](O)[C@]2(CCCCO2)O1 | -23.7%
CCN(C(=O)CSc1nnc(-c2ccncc2)o1)c1ccccc1 | 2.98%
O=C(CSC(=S)N1CCOCC1)c1ccccc1 | 50.2% (active)
N#CC(C(N)=O)=C1CCC2(CC1)OCCCCO2 | -8.85%
NC1=CC(=O)C(=O)c2cccnc21 | -15.9%
O=C(/C=C/c1ccc(Cl)cc1)N1CCN(c2ccccc2[N+](=O)[O-])CC1 | 9.62%
Cc1ccc(F)cc1NC(=O)N1CCCN(c2ccc(C(F)(F)F)cn2)CC1 | 8.63%
O=C(NCc1ccc(F)cc1)c1cc(C2CCCCN2C(=O)c2cccs2)on1 (centres undefined) | -13.9%
COc1ccc(C2/C(=C(/O)c3ccccc3)C(=O)C(=O)N2c2ncccn2)cc1OC (centres undefined) | -2.92%
COc1ccc(CNC(=O)C2CCN(S(=O)(=O)N3CCOCC3)CC2)cc1 | 7%
O=C(Cc1cccc2ccccc12)NCCC1=CCCCC1 | 80.3% (active)
CCOC(=O)/C(=C\c1ccc([N+](=O)[O-])cc1)C(=O)c1cc(C(C)=O)c(Nc2ccccc2)s1 | 1.46%
Cc1cc(C(=O)CSc2nc(N)cc(=O)[nH]2)c(C)n1-c1cccc(F)c1 | -1.75%
COCc1cc(C)nc(Nc2cc(C)ccc2C)c1C#N | 0.76%

Structure (SMILES) | inhibition
Nc1nc(Br)c2ccccc2c1-c1ccc(F)cc1 | 14.8%
CC(=O)Nc1ccc(S(=O)(=O)NC2Cc3ccccc3C2)cc1 | -3.14%
O=C(c1ccc2c(c1)N(Cc1ccc(F)cc1)C(=O)c1ccccc1S2(=O)=O)N1CCN(c2ccccn2)CC1 | 11.9%
CC(=O)Nc1cccc(C(=O)OCC(=O)NCc2cc(C)c(O)c(C)c2)c1 | -29%
O=C1c2ccccc2C2=Nc3ccccc3SC(c3ccccc3F)C12 (centres undefined) | 63.5% (active)
COc1ccc(CCNc2cc(N3CCN(C(=O)c4ccccc4OC)CC3)ccc2[N+](=O)[O-])cc1OC | 64% (active)
Cc1cccc(C(=O)Nc2ccccc2-c2nnn(CC(=O)Nc3ccc4c(c3)OCCO4)n2)c1 | 6.18%
Oc1cccc2ccc(/C=C/c3ccc(Br)s3)nc12 | 45.8%
Cc1cccc(C(=O)Nc2ccc3c(c2)C(=O)N(CC(C)C)C3=O)c1 | -12.3%
O=C(C1CCC(=O)N(C2CC2)C1)N1CCN(c2ccc(Cl)cc2)CC1 (centres undefined) | -7.66%
COc1ccc(/C=C2/SC(=O)N(CCCCCC(=O)Nc3ccccc3C(=O)O)C2=S)cc1 | 62.8% (active)
O=C(/C=C/c1ccc(Cl)c([N+](=O)[O-])c1)c1cccnc1 | 64.6% (active)
CCOCCCNC(=S)N1CCC(NC(=O)C2CCCCC2)CC1 | 10.6%
C=C(C)C1CC=C(C)/C(=N/NC(=O)CCCNc2cccc(C)c2)C1 (centres undefined) | 5.76%
Cc1ccc(C)c(C(=O)COC(=O)Cn2[nH]c(=O)c3ccccc3c2=O)c1 | -0.89%
Cc1ccc2c(c1)N(CC(=O)N1CCCC(C)C1)C(=O)CO2 (centres undefined) | -0.08%
CC1CN(C(=S)SCC(=O)c2ccccc2)CC(C)O1 (centres undefined) | -38.2%
Cc1ccc2c(c1)N(CC(=O)N(Cc1ccccn1)Cc1ccco1)C(=O)C(C(C)C)O2 (centres undefined) | 4.87%
O=C1N[C@H](Cc2c[nH]c3ccccc23)COC(=O)[C@H](Cc2ccc(F)cc2)C/C=C\C[C@H]1CC(=O)N(CCO)Cc1ccccc1 | 19%
CCc1c(O)cc2n(c1=O)-c1ccccc1C2(C)C | 4.14%

Reference: PubChem BioAssay AID1347056 (Sanford-Burnham Center for Chemical Genomics, 2019)
